# Compounds without any hit were thinned out: in the full panel of roughly 83,000, 20% have a hit.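 48-hour exposure, single concentration, 96-well plates; percent growth endpoint where 0 means no net growth. Active: below 10.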 Unmarked numbers belong to inactive results. Calls of active or inactive are those of the source.
# Assays:
# Test in all cases: NCI-60 one-dose screen, 48 h (100 = growth as untreated, 0 = no growth, -100 = all killed)
# Conditions in all cases: 10 µM unless noted
# [1] = test system: NCI-H23 lung
# [2] = test system: NCI-H226 lung
# [3] = test system: NCI-H322M lung
# [4] = test system: HOP-62 NSCLC
# [5] = test system: NCI-H460 lung
# [6] = test system: NCI-H522 lung
# [7] = test system: A549/ATCC NSCLC
# [8] = test system: 786-0 renal
# [9] = test system: COLO 205 colon
# [10] = test system: DU-145 prostate
Structure (SMILES),growth [1],growth [2],growth [3],growth [4],growth [5],growth [6],growth [7],growth [8],growth [9],growth [10]
CN(C)c1ccc2c(c1)/C(=N/O)c1ccccc1-2,89%,91.8%,113%,92.2%,97.2%,89%,84.2%,104%,103%,105%
COc1ccc(Nc2nccc(N3CCN(c4c5ccc(Cl)cc5nc5ccc(OC)cc45)CC3)n2)cc1,95.7%,93.8%,83.5%,95.6%,85.8%,-58.3% (active),75.2%,60%,61.1%,86.6%
CN(C(=O)c1ccccc1)N(C)C(=O)c1ccccc1,110%,112%,96.6%,94.7%,109%,102%,103%,100%,102%,121%
C[n+]1c2ccccc2c(Nc2ccc(N3CCCCC3)cc2)c2[nH]c3ccccc3c21,-76.3% (active),-56.5% (active),-95.2% (active),-93.8% (active),-84.1% (active),-96.5% (active),-88% (active),-98.5% (active),-87% (active),-95.7% (active)
c1csc([C@@H]2C[C@@H]3Cc4ccc5ccccc5c4N2O3)c1,95.5%,108%,91.2%,112%,109%,87%,90.8%,98.2%,120%,113%
NC(=O)N/N=C/c1ccc(Br)o1,97.7%,98.8%,101%,94.2%,110%,89.7%,106%,105%,98.6%,110%
Cc1nn(-c2ccccc2)c2c1oc(=O)c1cc(Cl)ccc12,107%,96.3%,90.5%,91.6%,107%,113%,102%,100%,120%,169%
COc1cc(C2C=C(c3ccc(C)cc3)Nc3nc(SC)[nH]c(=O)c32)ccc1Oc1ccnc2cc(Cl)ccc12 (stereo not given),80.7%,79.7%,84%,113%,70.2%,75%,63.1%,85.1%,101%,64.5%
C[n+]1c2ccccc2c(NC2CCNCC2)c2[nH]c3ccccc3c21,3.72% (active),6.63% (active),-38.2% (active),26.5%,-0.0252% (active),-73.2% (active),1.98% (active),58%,-1.65% (active),-1.88% (active)
S=c1[nH]nc2sc3ccccc3n12,88%,106%,125%,97.9%,111%,98.4%,108%,111%,104%,121%
CCc1ccc(CCN2C(=O)c3ccccc3C2=O)nc1,112%,100%,108%,102%,103%,118%,106%,106%,118%,118%
Cc1cc([N+](=O)[O-])c(C)cc1C(=O)O,104%,99.8%,92.7%,103%,111%,96.1%,108%,97%,108%,109%
COC(=O)[C@]1(C(C)C)N[C@H](c2cn(-c3ccccc3)nc2-c2ccccc2)[C@@H]2C(=O)N(c3ccc(Cl)cc3)C(=O)[C@@H]21,92.9%,105%,99.1%,95.7%,105%,81.4%,101%,81.9%,106%,111%
COc1ccc(-c2nn(-c3ccccc3)cc2/C=C2\SC(=S)N(CCc3ccc(O)cc3)C2=O)cc1,89.2%,86.7%,88.6%,97.1%,81.7%,64.7%,81.2%,93.7%,108%,93.3%

# — PubChem BioAssay (NCI)
